Experimental findings from PubChem BioAssay (Tox21) are described below.

Structures are written as SMILES. Where “and” joins values, the source holds several entries; their conditions need not be identical. Equal values may be shown once. Inconclusive results are not listed. Calls of active or inactive are those of the source. Unless noted, the call rests on the fitted dose curve; in most records, active means well fitted curve in the direction sought with a large enough effect in the repeat runs; inconclusive means weak or mixed curves; inactive means no such curve, though single readings can be large; an effect the other way counts as inactive or inconclusive.

Assay [1] can be described thus: qHTS assay to identify small molecule agonists of the RXR signaling pathway - cell viability counter screen (AID 1159529). Further: nearly all actives have a fitted effect of over 50% in size. Further: potency means the concentration at half of the fitted maximal effect. The method, boiled down: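 Compounds dissolved in DMSO were pinned onto HEK 293T cells carrying a beta-lactamase reporter under RXR-alpha control and incubated 16 hr. Cytotoxicity was then quantified by CellTiter-Glo luminescence.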
For orientation: qHTS replaces the single test concentration by a dilution series.

A short description of assay [2]: qHTS assay to identify small molecule antagonists of the retinoid acid receptor (RAR) signaling pathway - cell viability counter screen (AID 1159551). Further: nearly all actives have a fitted effect of over 35% in size. Further: potency means the concentration at half of the fitted maximal effect. Put shortly:
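C3RL4 cells were seeded overnight at 37 C, then treated with compounds plus 1 uM (final) retinol for 6 h at 37 C. Viability was read as ATP by CellTiter-Glo luminescence after 30 min at room temperature.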

Assay [3] in a line: qHTS assay to identify small molecule antagonists of the estrogen related receptor (ERR) signaling pathway from Tox21 library - cell viability counter screen (AID 1224834). Further: nearly all actives have a fitted effect of over 30% in size. Further: potency means the concentration at half of the fitted maximal effect. Put shortly:
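ERR reporter cells were plated 6 h before compound addition, then exposed to test compounds in DMSO for 17.5 h at 37 C. Viability was read as CellTiter-Fluor fluorescence after a 30-minute incubation at 37 C.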

In assay [4] the target is Luciferin 4-monooxygenase (Photinus pyralis) (UniProt P08659). In words: qHTS assay to identify small molecule inhibitors of firefly luciferase (AID 1224835). Further: series mostly up to about 120 µM; on the % scale 0 is the no-effect control and ±100 the full control effect; nearly all actives have a fitted effect of over 25% in size. Put shortly:
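Quantitative HTS format; KM concentrations of both substrates. Purified P. pyralis FLuc activity quantified from luminescence images.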

The nature of assay [5]: qHTS assay to identify small molecule agonists of the constitutive androstane receptor (CAR) signaling pathway - cell viability counter screen (AID 1224836). Further: nearly all actives have a fitted effect of over 45% in size. Further: potency means the concentration at half of the fitted maximal effect. Put shortly: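 23 h treatment, 37 C, 5% CO2. Cell line: HepG2 stably expressing hCAR with a CYP2B6-2.2kb construct. Co-treatment: PK11195, 0.75 uM final. Read-out: CellTiter-Fluor fluorescence intensity.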
Assay [6] can be described thus: qHTS assay to identify small molecule antagonists of the constitutive androstane receptor (CAR) signaling pathway - cell viability counter screen (AID 1224837). Further: nearly all actives have a fitted effect of over 45% in size. Further: potency means the concentration at half of the fitted maximal effect. The method, boiled down:
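HepG2 cells stably expressing hCAR and a CYP2B6-2.2kb reporter were plated and pre-incubated 4 hr at 37 C/5% CO2, then given compounds at 15 concentrations plus 50 nM CITCO (final). After 23 hr, viability was read by CellTiter-Fluor fluorescence.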

For assay [7], the target named is Nuclear receptor subfamily 1 group I member 3 (Homo sapiens) (UniProt Q14994). Put plainly: qHTS assay to identify small molecule antagonists of the constitutive androstane receptor (CAR) signaling pathway (AID 1224838). Further: nearly all actives have a fitted effect of over 40% in size. Further: potency means the concentration at half of the fitted maximal effect. The method, boiled down:
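HepG2 cells stably co-transfected with hCAR and a CYP2B6-2.2kb luciferase reporter were seeded 4 h before compound addition at 15 concentrations. Cells were stimulated with 50 nM CITCO (final) for 24 h at 37 C; luciferase luminescence was then read.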

Assay [8] shares this target. Put plainly: qHTS assay to identify small molecule agonists of the constitutive androstane receptor (CAR) signaling pathway (AID 1224839). Further: nearly all actives have a fitted effect of over 15% in size. Further: potency means the concentration at half of the fitted maximal effect. The method, boiled down:
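Compounds tested at 15 concentrations on HepG2 cells stably harbouring hCAR and CYP2B6-2.2kb reporter constructs, co-treated with PK11195 (0.75 uM final), 24 h at 37 C; luminescent reporter signal quantified.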

The nature of assay [9]: qHTS assay to identify small molecule antagonists of the estrogen related receptor signaling pathway with the pleiotropic PPARgamma coactivator (PGC) from Tox21 10K library - cell viability counter screen (AID 1224840; active means well fitted cell-killing curve with a large enough effect in the repeat runs, not every such curve was filed as active; further: nearly all actives have a fitted effect of over 40% in size; further: potency means the concentration at half of the fitted maximal effect). Put shortly: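 PGC/ERR cells were seeded at 2,000 cells/well and left 6 hours at 37 C/5% CO2 before pin-tool addition of compounds in DMSO. After 17.5 hours at 37 C, CellTiter-Fluor was added and fluorescence read 30 minutes later.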

For assay [10], the target named is Thyrotropin receptor (Homo sapiens) (UniProt P16473). Put plainly: qHTS assay to identify small molecule agonists of the thyroid stimulating hormone receptor (TSHR) signaling pathway (AID 1224843; calls by dose curve; further: nearly all actives have a fitted effect of over 45% in size; further: potency means the concentration at half of the fitted maximal effect). The method, boiled down: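 Cell line HEK293 with TSHR; density 800/well. Exposure 30 min RT. Readout HTRF cAMP (cAMP-d2/anti-cAMP-cryptate), 1 h RT before reading.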

Assay [11] can be described thus: qHTS assay to identify small molecule agonists of the retinoic acid receptor (RAR) signaling pathway (AID 1159553). Further: potency means the concentration at half of the fitted maximal effect. The method, boiled down:
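C3RL4 cells carrying a RARE luciferase reporter were plated overnight at 37 C, then exposed to compounds in DMSO for 6 hr at 37 C and 5% CO2. Luminescence was read 30 min after luciferase reagent addition at room temperature.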

Assay [12] in a line: qHTS assay to identify small molecule antagonists of the estrogen related receptor signaling pathway with the pleiotropic PPARgamma coactivator (PGC) from Tox21 10K library (AID 1224841; call rule not given here; further: actives are mostly falling curves and most rising ones were filed inactive; nearly all actives have a fitted effect of over 50% in size; further: potency means the concentration at half of the fitted maximal effect). Put shortly:
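PGC/ERR reporter cells were seeded at 2,000 cells/well and held 6 hours at 37 C/5% CO2 before pin-tool addition of compounds in DMSO. After 18 hours at 37 C, One-Glo was added and luminescence read after 30 minutes at room temperature.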

Assay [13] can be described thus: qHTS assay to identify small molecule agonists of the estrogen related receptor signaling pathway with the pleiotropic PPARgamma coactivator (PGC) from Tox21 10K library (AID 1224842). Further: on the % scale 0 is the no-effect control and ±100 the full control effect; nearly all actives have a fitted effect of over 15% in size. The method, boiled down:
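PGC/ERR reporter cells (NTP line) were seeded 2,000 per well, rested 6 h at 37 C/5% CO2, then pin-dosed with compounds in DMSO for 18 h at 37 C; luciferase read by One-Glo luminescence after 30 min at room temperature.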

Assay [14] in a line: qHTS assay to identify small molecule antagonists of the estrogen related receptor (ERR) signaling pathway - cell viability counter screen (AID 1224818).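 Further: series mostly up to about 46 µM; viability measured after 17.5 h of compound exposure; on the % scale 0 is the no-effect control and ±100 the full control effect.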 Put shortly: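 ERR reporter cells plated 6 h at 37 C/5% CO2, then compounds in DMSO pin-transferred and incubated 17.5 h at 37 C. Viability read as CellTiter-Fluor fluorescence after 30 min at 37 C.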
Assay [15] is described as follows: qHTS assay to identify small molecule antagonists of the estrogen related receptor signaling pathway with the pleiotropic PPARgamma coactivator (PGC) cell viability counter screen (AID 1224822; further: series mostly up to about 46 µM; on the % scale 0 is the no-effect control and ±100 the full control effect). Put shortly: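 PGC/ERR cells were seeded at 2,000 cells/well, rested 6 h at 37 C/5% CO2, then given compounds in DMSO by pin tool and incubated 17.5 h at 37 C. Viability came from CellTiter-Fluor fluorescence after 30 min.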

Assay [16] can be described thus: qHTS assay to identify small molecule antagonists of the retinoic acid receptor (RAR) signaling pathway (AID 1159552; further: potency means the concentration at half of the fitted maximal effect; nearly all actives have a fitted effect of over 50% in size). The method, boiled down:
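Test chemicals and DMSO controls were pin-transferred onto C3RL4 cells a day after seeding; retinol (1 uM final) followed at once. Luminescent reporter output was quantified after 6 hr of co-incubation and 30 min with detection reagent.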

Sequence of Thyrotropin receptor (Homo sapiens) (P16473 whole entry, looked up): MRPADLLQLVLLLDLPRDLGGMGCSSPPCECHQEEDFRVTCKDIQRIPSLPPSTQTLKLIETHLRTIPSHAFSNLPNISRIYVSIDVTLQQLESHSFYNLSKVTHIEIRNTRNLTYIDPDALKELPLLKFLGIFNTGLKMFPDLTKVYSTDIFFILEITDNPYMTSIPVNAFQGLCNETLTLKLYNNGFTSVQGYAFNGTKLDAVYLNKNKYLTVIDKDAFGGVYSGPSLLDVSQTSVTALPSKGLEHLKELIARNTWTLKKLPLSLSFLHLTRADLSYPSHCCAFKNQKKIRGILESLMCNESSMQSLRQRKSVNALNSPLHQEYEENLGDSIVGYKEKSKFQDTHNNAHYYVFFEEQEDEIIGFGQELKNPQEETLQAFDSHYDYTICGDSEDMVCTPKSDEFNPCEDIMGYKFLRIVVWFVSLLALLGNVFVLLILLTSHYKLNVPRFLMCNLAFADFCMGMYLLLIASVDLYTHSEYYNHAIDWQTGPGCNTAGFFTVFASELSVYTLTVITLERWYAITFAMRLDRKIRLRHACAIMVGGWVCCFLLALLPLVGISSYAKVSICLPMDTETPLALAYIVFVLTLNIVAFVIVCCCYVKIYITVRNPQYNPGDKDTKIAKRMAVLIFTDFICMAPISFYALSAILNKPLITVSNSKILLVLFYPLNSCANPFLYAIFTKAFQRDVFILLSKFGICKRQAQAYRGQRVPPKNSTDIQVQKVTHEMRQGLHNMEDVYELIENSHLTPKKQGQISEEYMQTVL
Sequence of Luciferin 4-monooxygenase (Photinus pyralis) (P08659 whole entry, looked up): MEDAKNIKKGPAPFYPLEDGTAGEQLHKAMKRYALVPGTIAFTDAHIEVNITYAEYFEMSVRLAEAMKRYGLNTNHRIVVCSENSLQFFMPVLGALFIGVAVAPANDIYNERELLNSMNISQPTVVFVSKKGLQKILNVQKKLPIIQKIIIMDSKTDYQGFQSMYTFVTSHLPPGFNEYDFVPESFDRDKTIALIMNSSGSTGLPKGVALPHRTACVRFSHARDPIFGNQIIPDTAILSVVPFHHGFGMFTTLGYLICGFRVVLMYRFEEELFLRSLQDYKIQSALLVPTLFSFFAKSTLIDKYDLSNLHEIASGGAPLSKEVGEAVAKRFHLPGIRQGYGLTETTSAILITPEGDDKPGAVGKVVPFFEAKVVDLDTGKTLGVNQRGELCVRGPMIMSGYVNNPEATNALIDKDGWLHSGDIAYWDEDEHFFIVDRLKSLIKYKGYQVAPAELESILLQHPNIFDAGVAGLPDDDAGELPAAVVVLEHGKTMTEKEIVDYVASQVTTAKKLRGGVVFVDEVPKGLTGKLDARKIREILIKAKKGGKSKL
Sequence of Nuclear receptor subfamily 1 group I member 3 (Homo sapiens) (Q14994 whole entry, looked up): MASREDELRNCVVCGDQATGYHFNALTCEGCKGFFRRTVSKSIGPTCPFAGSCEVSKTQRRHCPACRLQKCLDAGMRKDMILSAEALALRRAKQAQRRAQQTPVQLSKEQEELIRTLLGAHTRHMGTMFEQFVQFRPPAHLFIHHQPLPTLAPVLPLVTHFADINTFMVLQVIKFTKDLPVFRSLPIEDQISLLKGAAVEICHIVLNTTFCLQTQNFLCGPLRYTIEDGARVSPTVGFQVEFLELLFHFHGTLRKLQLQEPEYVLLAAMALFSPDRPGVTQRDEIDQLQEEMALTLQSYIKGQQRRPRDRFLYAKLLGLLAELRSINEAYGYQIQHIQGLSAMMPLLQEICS

For the compound `ClC(Cl)=C(Cl)Cl`, the Potency entry in assay [1], in [2], in assay [3], in [4], in assay [5] and in [6] was “inactive” each time. In addition, the Potency result in assay [7], in assay [8], in assay [9] and in assay [10] was “inactive” throughout.
On to `Cc1cc(C)cc(OP(=O)(Oc2cc(C)cc(C)c2)Oc2cc(C)cc(C)c2)c1`, for which the Potency entry in assay [1], in [2], in [11], in [3], in [4] and in assay [5] was “inactive” throughout. For the same compound, the Potency result in assay [6], in assay [9], in assay [12], in [13] and in assay [10] was “inactive” in each case.
In the case of `BrCBr`, the Potency result in assay [1], in assay [2], in assay [3], in assay [4], in assay [5] and in assay [6] was “inactive” in each case. Moreover, the Potency result in [7], in assay [8], in assay [9] and in assay [10] was “inactive” throughout.
For the compound `CCCCCCCCCCCCCCCC[n+]1ccccc1`, the Potency in [1] is 17.1 µM (active) [middle of 4 runs]; in assay [2], 63.9 µM (active) and 54.5 µM (active) and 53.7 µM (active); in assay [3] it was 32 µM (active) [middle of 4 runs]; in [5], 25.5 µM (active) and 15.4 µM (active) and 13.5 µM (active); in assay [6], 32 µM (active) and 15.4 µM (active) and 19.1 µM (active); in assay [9], 53.7 µM (active) [middle of 4 runs]. Also, the Potency entry in [4] was “inactive”.
Consider `CC(C)[C@H](C(=O)O[C@H](C#N)c1cccc(Oc2ccccc2)c1)c1ccc(Cl)cc1`, for which the Potency entry in [1], in [2], in assay [3], in assay [4], in assay [5] and in assay [6] was “inactive” throughout.
Take `CCOC(=O)CC(=O)CCl`: the Potency result in [1], in assay [2], in [11], in assay [3], in assay [4] and in assay [6] was “inactive” throughout. In addition, the Potency entry in assay [7] and in assay [8] was “inactive” in each case.
`CC(C)CC(C)N` (stereo not given): the Potency result in assay [1], in [2], in assay [3], in assay [4], in assay [5] and in assay [6] was “inactive” throughout. Further, the Potency result in [9], in assay [12], in assay [13] and in assay [10] was “inactive” in each case.
`Oc1ccc(C(c2ccc(O)cc2)(C(F)(F)F)C(F)(F)F)cc1`: the Potency is 48.8 µM (active) in [1]; 54.2 µM (active) in assay [3]; 4.31 µM (active) and 5.45 µM (active) in assay [8]; 60.8 µM (active) in [12]; 30.5 µM (active) in [10]. Besides, the Potency entry in [2], in [4], in assay [5] and in assay [6] was “inactive” throughout.
`ClCc1ccc(Cl)cc1Cl`: the Potency entry in assay [1], in assay [2], in assay [3], in assay [4], in [5] and in assay [6] was “inactive” in each case. Further, the Potency result in assay [7], in [8], in assay [9] and in assay [10] was “inactive” each time.
Regarding `CC1(C)CC/C(=C/c2ccc(Cl)cc2)C1(O)Cn1cncn1` (stereo not given), the Potency entry in [1], in assay [2], in assay [11], in [15], in assay [4] and in assay [7] was “inactive” each time. In addition, in [8], the Potency result is “inactive”. Also, the result in assay [14] was inactive. Further, the Potency in assay [6] is 68.2 µM (active).
`CC(=O)c1cc(C(C)(C)C)cc2c1CCC2(C)C`: the Potency entry in assay [1], in assay [2], in assay [3], in assay [4], in [5] and in assay [6] was “inactive” in each case. Besides, the Potency result in [7], in assay [9], in [12] and in assay [13] was “inactive” in each case.
For `C=COCCCl`, the Potency entry in assay [1], in [2], in assay [3], in assay [4], in assay [5] and in assay [6] was “inactive” throughout. In addition, the Potency result in assay [7], in [8], in assay [9], in assay [12], in assay [13] and in assay [10] was “inactive” in each case.
On to `CN(CCCC(=O)c1cccnc1)N=O`, for which the Potency result in assay [1], in [2], in assay [3], in assay [4], in assay [6] and in [7] was “inactive” each time. Besides, the Potency entry in assay [8], in [9] and in assay [10] was “inactive” throughout.
For the compound `CC(=O)[O-].CC(=O)[O-].O.O.[Cd+2]`, the Potency was 13.6 µM (active) in assay [1]; 26.9 µM (active) in assay [3]; 5.37 µM (active) in assay [5]; 6.76 µM (active) in assay [6]; 12 µM (active) in assay [9]. For the same compound, in assay [2], the Potency result is “inactive”.
`Cc1cc(C)c(C2=C(OC(=O)CC(C)(C)C)C3(CCCC3)OC2=O)c(C)c1`: the Potency result in [1], in assay [2], in assay [3], in [5], in assay [6] and in assay [7] was “inactive” each time. The Potency result in assay [8], in assay [9] and in assay [12] was “inactive” throughout.
For the compound `CC[C@H](C)[C@H]1O[C@]2(C=C[C@@H]1C)C[C@@H]1C[C@@H](C/C=C(\C)[C@@H](O[C@H]3C[C@H](OC)[C@@H](O[C@H]4C[C@H](OC)[C@@H](O)[C@H](C)O4)[C@H](C)O3)[C@@H](C)/C=C/C=C3\CO[C@@H]4[C@H](O)C(C)=C[C@@H](C(=O)O1)[C@]34O)O2`, the Potency in assay [1] was 16.3 µM (active); in assay [16], 32.2 µM (active); in assay [3], 16.1 µM (active); in assay [5] it was 32.2 µM (active); in assay [6], 32.2 µM (active); in [7] it was 40.5 µM (active). In addition, the Potency in assay [9] is 28.7 µM (active); in assay [12], 7.2 µM (active). The Potency result in assay [4], in assay [8] and in assay [13] was “inactive” in each case.
Consider `Clc1ccc(-c2ccccc2)cc1`, for which the Potency entry in assay [1], in assay [2], in assay [3], in assay [5], in assay [6] and in [7] was “inactive” each time. For the same compound, the Potency result in [8], in assay [9], in assay [12], in assay [13] and in assay [10] was “inactive” each time.
As to `C=CC(=O)OCC(COC(=O)C=C)(COC(=O)C=C)COC(=O)C=C`, the Potency in assay [1] is 17.4 µM (active); in assay [16], 13.7 µM (active); in [11], 1.93 µM (active); in assay [3], 9.69 µM (active); in [5], 15.4 µM (active); in [6], 8.63 µM (active). The Potency in [7] was 8.63 µM (active); in [9], 5.45 µM (active); in assay [12], 13.7 µM (active); in [10] it was 8.63 µM (active). Moreover, the Potency result in assay [4] and in [8] was “inactive” each time.
